NadD block = blocks S. aureus nicotinate mononucleotide adenylyltransferase. purified NadD enzyme, colorimetric absorbance read-out. inhibition, % at 20 µM. 0.78% of 360,000 active. AID 602399; in the data active = inhibition above about 26%
PHOSPHO1 inh = blocks human PHOSPHO1 phosphatase activity | inhibition, % at 13.3 µM | 1.1% of 290,000 active | Q8TCT1 | AID 1565 | recombinant PHOSPHO1, absorbance phosphatase assay; in the data active = inhibition above about 60%
Target sequence (Q8TCT1 whole entry, looked up): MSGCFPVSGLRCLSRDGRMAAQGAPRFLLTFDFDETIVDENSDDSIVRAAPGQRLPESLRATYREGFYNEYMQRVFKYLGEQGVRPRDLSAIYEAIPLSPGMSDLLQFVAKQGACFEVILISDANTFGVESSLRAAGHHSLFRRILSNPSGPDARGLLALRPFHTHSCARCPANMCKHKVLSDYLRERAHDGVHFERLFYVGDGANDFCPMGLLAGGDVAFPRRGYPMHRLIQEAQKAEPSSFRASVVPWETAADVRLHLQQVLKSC
SUMO HTRF inh = blocks human SUMOylation mediated by UBC9 | HTRF SUMOylation assay, SAE1/SAE2 + UBC9, in vitro | AID 2006 | P63279 | 0.36% of 290,000 active | inhibition, % at 35 µM; in the data active = inhibition above about 50%, passing the limit was not always enough
Target sequence (P63279 whole entry, looked up): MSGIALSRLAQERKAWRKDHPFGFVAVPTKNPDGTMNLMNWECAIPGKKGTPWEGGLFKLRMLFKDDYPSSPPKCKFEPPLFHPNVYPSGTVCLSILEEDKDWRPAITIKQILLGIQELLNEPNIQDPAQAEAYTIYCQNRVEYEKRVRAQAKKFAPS
pCIP destab = compounds decreasing mouse p/CIP protein stability | Q05BA5 | F442A p/CIP-EGFP cells, EGFP fluorescence, 16 h | decrease of EGFP signal, % at 10 µM | 0.01% of 290,000 active | AID 1984;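 active = EGFP signal decrease of at least 30% at 10 µM or well 3 SD below plate mean, unless failing retest; inactive = the rest, including hits failing retest or dose response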
Starred values were filed as active, the others as inactive; . = no result given. Compounds with a hit are over-represented: about 1.8% of the library has one in this group of screens.

SMILES	NadD block	PHOSPHO1 inh	SUMO HTRF inh	pCIP destab
Cc1ccc(S(=O)(=O)N2CCCCC2)cc1NC(=O)COC(=O)c1ccc2c(c1)OCO2	0	8	27	-6
Nc1nonc1-n1nnc(C(=O)N/N=C/c2ccco2)c1CSc1ccc(Cl)cc1	-1	.	.	.
COCCn1c(-c2ccc(Cl)cc2)cnc1SCC(=O)NCc1cccs1	-3	74*	21	-5
C#CCOCCOCCOCCNc1nc(N2CCN(C(=O)CCCCCCCCCCNC(=O)[C@H](CCCCN)n3cc(C)nn3)CC2)nc(N2CCN(C(=O)CCCCCCCCCCNC(=O)[C@@H]([C@H](C)O)n3cc(C)nn3)CC2)n1	10	.	.	.
C=CCn1c(NC(=O)c2ccccc2Cl)c(C#N)c2nc3ccccc3nc21	3	18	.	4
Cc1cccc(NC(=O)c2ccc(Cn3cc(C(F)(F)F)ccc3=O)cc2)c1	-2	65*	9	0
CCNC(=O)C1CCCN(Cc2ccc(C(=O)OCC)cc2)CC1 (centres undefined)	-4	.	.	.
NCC[C@H](O)C(=O)N[C@@H]1C[C@H](N)[C@@H](O[C@H]2O[C@H](CN)[C@@H](O)[C@H](O)[C@H]2O)[C@H](O)[C@H]1O[C@H]1O[C@H](CO)[C@@H](O)[C@H](N)[C@H]1O	-6	16	71*	3
Cc1cc(C)n2cc(CSc3nnc(-c4ccccc4)o3)nc2n1	0	78*	42	-7
CCCc1nn(C)c2c(=O)[nH]c(-c3cc(S(=O)(=O)N(CCO)CCO)ccc3OCC)nc12	-1	63*	3	-28
COc1ccc(-c2ccc3c(N)c(C(=O)c4ccc(OC)c(OC)c4)sc3n2)cc1	12	63*	31	-6
O=C(O)CSc1cccc[n+]1[O-]	-6	-2	2	-8
CCCCn1c(N)c(N(CCOC)C(=O)c2oc3c(Cl)cccc3c2C)c(=O)[nH]c1=O	4	.	.	.
Cc1ccccc1NC(=O)CSc1nnc(NC(=O)C2CC2)s1	-1	0	4	-10
CCCS(=O)(=O)NC(=O)C1(C)CCN(C(=O)c2ccc(C(=O)OC)cc2)C1 (centres undefined)	1	.	.	.
COc1ccc(S(=O)(=O)Nc2cc(Sc3ncn[nH]3)c(O)c3ccccc23)cc1	.	98*	88*	-27
CN(c1ccccc1)S(=O)(=O)c1cccc(C(=O)OCC(=O)NCc2ccco2)c1	-3	66*	-9	-2
Cc1ccc(N(CC(=O)NC2CCCC2)C(=O)CCC(=O)Nc2nc(C)cs2)cc1	-2	13	-9	2
CCOc1cc(Br)cc(/C=C2\SC(=Nc3ccccc3)NC2=O)c1O	36*	8	12	-11
CCOC(=O)C1=C(C)NC(SCC(=O)Nc2nc(C)cs2)=C(C#N)C1c1cccs1 (centres undefined)	.	76*	-2	-14
O=C(CC(c1ccccc1)c1cc(Br)ccc1O)N1CCCCC1 (centres undefined)	-5	24	-4	-6
COc1ccc(-c2cnc(C(O)c3ccc(OC)c(F)c3)[nH]2)cc1 (centres undefined)	1	.	.	.
O=C(O)c1ccccc1-c1ccccc1C(=O)Nc1ccc2c(c1)C(O)c1ccccc1-2 (centres undefined)	-3	.	.	.
O=c1[nH]c(C2CCCN(S(=O)(=O)c3ccccc3)C2)nc2c1nnn2Cc1cccc(Cl)c1 (centres undefined)	18	14	-9	6
COc1cc(N)ccc1Nc1c2ccccc2nc2ccccc12	35*	.	.	.
SMILES	NadD block	PHOSPHO1 inh	SUMO HTRF inh	pCIP destab
CC(C)c1ccc(N2C(=O)CC(Sc3ncn[nH]3)C2=O)cc1 (centres undefined)	-2	93*	-15	6
CC12CC(NC(=O)N1c1cccc(C(=O)NCc3ccccn3)c1)c1ccccc1O2 (centres undefined)	3	44	0	-4
Oc1cccc(/C=N/Nc2cc(N3CCCC3)nc(N3CCCC3)n2)c1	12	6	93*	6
O=C(c1ccco1)N(CCC(c1ccccc1)c1ccco1)Cc1ccco1 (centres undefined)	45*	34	25	-22
Cn1c(=O)c(NCCO)c2c3c(cccc31)C(=O)c1ccccc1-2	1	28	55*	-743
Cc1nn(-c2ccccn2)c2c1C(=O)CC(C)(C)C2N=[N+]=[N-] (centres undefined)	-3	.	.	.
CCOc1cc(/C=N/NC(=O)Cc2ccc(C(F)(F)F)cc2[N+](=O)[O-])c(Br)cc1OC	12	18	2	0
N#Cc1c(C(F)(F)F)cc(-c2ccco2)nc1SCc1ccccn1	12	-41	24	-43
Cc1cccc(N(Cc2cc3ccc(C)cc3[nH]c2=O)C(=O)c2ccco2)c1	-10	70*	-2	-16
Cn1c(-c2cccs2)nc2ccccc21	-4	-5	18	6
CCOc1cc(N2CCOCC2)c(OCC)cc1NC(=O)[C@H](C)N1C(=O)C2CC=CCC2C1=O (some centres undefined)	1	63*	10	-4
CC(=O)Nc1ccc(C(=O)N2CCCCC2c2cc(C(=O)NC(C)C)no2)cc1 (centres undefined)	4	.	.	.
Nc1ccc(N2CCCCCC2)cc1	.	39	62*	-15
Cc1cccc(NC2=Nc3ccccc3N3C2=Nc2c(c(C)nn2-c2ccccc2)C3c2ccc(O)c(O)c2)c1 (centres undefined)	62*	-4	-11	-5
Cc1ccc(OCC(=O)Nc2ccc(CN3CCOCC3)cc2)cc1	0	61*	2	-12
Cc1ccc(-n2c(-c3c(-c4ccccc4)noc3C)n[nH]c2=S)cc1	5	85*	12	16
CCOC(=O)C1CCN(C(c2cc3c(C)ccc(C)c3[nH]c2=O)c2nnnn2C2CCCCC2)CC1 (centres undefined)	8	74*	-1	-2
COc1ccc(C(O)c2nc(-c3ccccc3C)cs2)cc1 (centres undefined)	-5	.	.	.
N#Cc1c(-c2ccco2)c2c([nH]c1=S)CCCC2	24	62*	7	11
CCOC(=O)CSc1nc2sc3c(c2c(=O)[nH]1)CC(C)(CC)OC3 (centres undefined)	5	81*	2	-2
Fc1cccc(Cc2c(-c3ccc(Cl)cc3)nc3c(Cl)cc(C(F)(F)F)cn23)c1	6	.	.	.
CCOc1ccc2nc(SCC(=O)c3ccc(Cl)s3)sc2c1	0	62*	-4	-2
CCc1ccc(-c2nc(CN3CCC(C(=O)NCc4ccccc4OC)CC3)c(C)o2)cc1	1	77*	14	-14
Nn1c(COc2cccc(Br)c2)nnc1SCC(=O)N1CCc2ccccc2C1	0	82*	6	3
O=S1(=O)C[C@@H](N2CCN(c3ccccn3)CC2)[C@H](COCc2ccccc2)N1	-4	.	.	.
SMILES	NadD block	PHOSPHO1 inh	SUMO HTRF inh	pCIP destab
CNC(=O)c1ccc(NC(=O)C2CCN(c3ncnc4sc(C)c(C)c34)CC2)cc1	8	34	-5	2
Fc1ccc(C2=Nn3c(Cc4ccccc4F)nnc3SC2)cc1	2	62*	12	1
COc1ccc(/C=N/NC(=O)c2ccc(C)cc2)cc1CN1CCN(c2ccc(F)cc2)CC1	6	-2	7	2
Cc1cc2nc3c(=O)n(CCc4ccccc4)c(=O)[nH]c3nc2cc1N	7	3	46	-36
CCOc1ccc2nc(SCC(=O)c3cccs3)sc2c1	-2	0	-10	4
CCOC(=O)C(Sc1nn(C)c(=S)s1)C(C)=O (centres undefined)	-4	97*	20	-11
CSC1=C(C#N)C(c2ccncc2)C(C(=O)Nc2ccccc2)=C(C)N1 (centres undefined)	1	62*	4	0
CC(C)(C)c1csc(NC(=O)C2=COCCO2)n1	7	.	.	.

Screening data (PubChem BioAssay)
